Results: ChEMBL document CHEMBL3988442, “University of Dundee, Small-Polar-MMV Screening Library” (2021)
For some assays here: Measured potencies and affinities stand elsewhere.

Key:
Design in all cases: scale not given: direction of the effect not stated beside the values
[1] = target: Protein translocase subunit SecA (Escherichia coli (strain K12)) (UniProt P10408); assay: Assay to Identify E. coli SecA ATPase Inhibitors; assay type: functional; conditions: 30 µM
[2] = target: T1, Ubiquitin-activating enzyme e1, putative (Leishmania donovani (strain BPK282A1)) (UniProt E9BSI1); assay: Leishmania donovani Ubiquitin Activating Enzyme (LdE1); assay type: functional; conditions: 30 µM
T1 sequence (whole entry): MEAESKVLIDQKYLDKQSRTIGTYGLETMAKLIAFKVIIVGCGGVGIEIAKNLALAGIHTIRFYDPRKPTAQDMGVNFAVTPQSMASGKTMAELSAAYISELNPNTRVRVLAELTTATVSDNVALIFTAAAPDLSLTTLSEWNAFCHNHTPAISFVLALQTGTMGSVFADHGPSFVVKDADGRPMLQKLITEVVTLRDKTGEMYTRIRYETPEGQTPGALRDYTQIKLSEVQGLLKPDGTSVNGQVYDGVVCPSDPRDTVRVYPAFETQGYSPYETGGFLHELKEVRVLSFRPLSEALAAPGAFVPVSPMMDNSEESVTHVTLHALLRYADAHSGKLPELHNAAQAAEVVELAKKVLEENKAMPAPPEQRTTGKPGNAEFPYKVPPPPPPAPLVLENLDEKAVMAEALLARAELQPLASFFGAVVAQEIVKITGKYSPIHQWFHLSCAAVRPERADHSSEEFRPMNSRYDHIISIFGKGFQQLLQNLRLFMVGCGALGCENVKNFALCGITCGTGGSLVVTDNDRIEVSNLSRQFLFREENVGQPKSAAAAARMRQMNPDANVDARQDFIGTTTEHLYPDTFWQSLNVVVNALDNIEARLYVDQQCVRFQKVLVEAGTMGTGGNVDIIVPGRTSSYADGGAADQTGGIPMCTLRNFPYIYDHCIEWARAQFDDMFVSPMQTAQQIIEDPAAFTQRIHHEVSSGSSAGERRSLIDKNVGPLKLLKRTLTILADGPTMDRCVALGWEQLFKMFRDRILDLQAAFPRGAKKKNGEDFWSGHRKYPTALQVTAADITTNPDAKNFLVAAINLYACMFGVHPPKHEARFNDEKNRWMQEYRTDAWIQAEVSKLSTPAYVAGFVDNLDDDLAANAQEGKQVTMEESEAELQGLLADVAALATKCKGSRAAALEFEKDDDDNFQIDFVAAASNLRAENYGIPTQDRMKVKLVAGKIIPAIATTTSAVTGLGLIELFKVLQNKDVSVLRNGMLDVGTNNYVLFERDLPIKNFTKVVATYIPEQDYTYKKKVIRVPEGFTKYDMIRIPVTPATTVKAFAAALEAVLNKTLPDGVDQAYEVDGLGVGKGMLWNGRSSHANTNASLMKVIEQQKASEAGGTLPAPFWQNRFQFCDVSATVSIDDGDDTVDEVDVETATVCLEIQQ

[3] = target: AMP-activated protein kinase, AMPK (Homo sapiens) (UniProt P54646+O43741+P54619+Q9UGJ0+Q9Y478+Q13131+Q9UGI9); assay: AMP-dependent Kinase enzyme assay. An in vitro enzyme assay that detects ADP turnover that is directly proportional to AMPK activity. This uses naive AMPK that is activated during the assay with MK-8722; assay type: functional; conditions: 30 µM
[4] = target: Sialic acid-binding Ig-like lectin 9 (Homo sapiens) (UniProt Q9Y336); assay: Hs-Siglec9 ALPHAscreen SOP 20170721; conditions: 10 µM
[5] = system: Trypanosoma cruzi; assay: Trypanosoma cruzi phosphomannomutase and mannose-1-phosphate guanylyltransferase assay; assay type: functional; conditions: 10 µM
[6] = target: T2, Arginase-2, mitochondrial (Homo sapiens) (UniProt P78540); assay: in vitro enzyme assay to detect the production of urea directly proportional to the activity of Arginase II; assay type: functional; conditions: 33.3 µM; also: in the data most compounds retested in dose-response had high values
T2 sequence (whole entry): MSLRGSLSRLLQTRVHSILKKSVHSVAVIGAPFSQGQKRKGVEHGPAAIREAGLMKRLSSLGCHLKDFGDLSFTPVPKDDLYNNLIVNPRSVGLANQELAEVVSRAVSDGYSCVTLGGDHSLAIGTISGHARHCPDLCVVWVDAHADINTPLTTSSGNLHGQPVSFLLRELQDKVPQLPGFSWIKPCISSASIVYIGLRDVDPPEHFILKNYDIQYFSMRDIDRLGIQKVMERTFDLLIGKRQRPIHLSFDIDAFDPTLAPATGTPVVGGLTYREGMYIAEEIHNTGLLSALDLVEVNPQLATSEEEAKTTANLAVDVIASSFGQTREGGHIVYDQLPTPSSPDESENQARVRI

[7] = target: T3, Proteasome subunit beta (Trypanosoma cruzi) (UniProt O96673); assay: Trypanosoma cruzi proteasome chymotrypsin-like activity (TcProtChymo) assay.; also: in the data most compounds retested in dose-response had high values; assay type: functional; conditions: 9.37 µM
T3 sequence (whole entry): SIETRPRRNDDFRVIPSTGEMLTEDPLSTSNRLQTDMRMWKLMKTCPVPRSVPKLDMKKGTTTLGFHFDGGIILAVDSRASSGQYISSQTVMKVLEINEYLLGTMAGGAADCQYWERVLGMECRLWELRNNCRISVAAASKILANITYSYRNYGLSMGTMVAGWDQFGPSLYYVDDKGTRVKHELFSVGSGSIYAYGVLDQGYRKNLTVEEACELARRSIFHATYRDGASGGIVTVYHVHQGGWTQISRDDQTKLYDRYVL

[8] = species: Homo sapiens; assay: To identify inhibition of the IFN signalling (Jak-Stat) pathway via expression of an eGFP reporter gene under the control of an IFN-stimulated response element (ISRE) containing MxA promoter.; assay type: functional; conditions: 30 µM
[9] = target: T4, Tyrosyl-tRNA synthetase, putative (Trypanosoma cruzi (strain CL Brener)) (UniProt Q4DSP6); assay: Trypanosoma cruzi tyrosyl tRNA synthetase (TcYRS) _High Tyrosine SOP; assay type: functional; conditions: 30 µM; also: in the data most compounds retested in dose-response had high values
T4 sequence (whole entry): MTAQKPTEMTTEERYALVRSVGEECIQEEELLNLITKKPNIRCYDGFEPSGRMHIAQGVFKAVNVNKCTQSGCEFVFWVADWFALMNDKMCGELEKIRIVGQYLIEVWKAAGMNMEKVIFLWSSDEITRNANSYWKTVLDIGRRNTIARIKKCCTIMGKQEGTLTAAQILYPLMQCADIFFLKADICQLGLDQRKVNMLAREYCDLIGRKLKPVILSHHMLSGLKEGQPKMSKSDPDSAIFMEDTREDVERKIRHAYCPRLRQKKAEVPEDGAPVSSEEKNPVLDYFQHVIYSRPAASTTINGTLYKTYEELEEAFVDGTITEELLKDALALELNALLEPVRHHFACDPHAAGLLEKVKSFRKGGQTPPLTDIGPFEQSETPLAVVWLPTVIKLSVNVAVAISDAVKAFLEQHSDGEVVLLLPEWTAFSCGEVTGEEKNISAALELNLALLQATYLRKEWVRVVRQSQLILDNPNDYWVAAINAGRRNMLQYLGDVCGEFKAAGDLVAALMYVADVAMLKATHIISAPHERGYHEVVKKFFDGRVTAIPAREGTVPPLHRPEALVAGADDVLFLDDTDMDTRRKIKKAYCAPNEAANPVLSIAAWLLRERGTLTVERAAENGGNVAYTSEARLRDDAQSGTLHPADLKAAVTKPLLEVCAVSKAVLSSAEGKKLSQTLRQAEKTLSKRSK

[10] = target: T4, Tyrosyl-tRNA synthetase, putative (Trypanosoma cruzi (strain CL Brener)); assay: Trypanosoma cruzi tyrosyl tRNA synthetase (TcYRS) SOP; assay type: functional; conditions: 30 µM
[11] = target: Chromo domain-containing protein 1 (Saccharomyces cerevisiae (strain ATCC 204508 / S288c) (Baker's yeast)) (UniProt P32657); assay: ScCHD-1 Enzyme Inhibition Assay; assay type: functional; conditions: 30 µM; also: in the data most compounds retested in dose-response had high values
Chain of Chromo domain-containing protein 1 (Saccharomyces cerevisiae (strain ATCC 204508 / S288c) (Baker's yeast)) (P32657 whole entry, the tested form may be a part): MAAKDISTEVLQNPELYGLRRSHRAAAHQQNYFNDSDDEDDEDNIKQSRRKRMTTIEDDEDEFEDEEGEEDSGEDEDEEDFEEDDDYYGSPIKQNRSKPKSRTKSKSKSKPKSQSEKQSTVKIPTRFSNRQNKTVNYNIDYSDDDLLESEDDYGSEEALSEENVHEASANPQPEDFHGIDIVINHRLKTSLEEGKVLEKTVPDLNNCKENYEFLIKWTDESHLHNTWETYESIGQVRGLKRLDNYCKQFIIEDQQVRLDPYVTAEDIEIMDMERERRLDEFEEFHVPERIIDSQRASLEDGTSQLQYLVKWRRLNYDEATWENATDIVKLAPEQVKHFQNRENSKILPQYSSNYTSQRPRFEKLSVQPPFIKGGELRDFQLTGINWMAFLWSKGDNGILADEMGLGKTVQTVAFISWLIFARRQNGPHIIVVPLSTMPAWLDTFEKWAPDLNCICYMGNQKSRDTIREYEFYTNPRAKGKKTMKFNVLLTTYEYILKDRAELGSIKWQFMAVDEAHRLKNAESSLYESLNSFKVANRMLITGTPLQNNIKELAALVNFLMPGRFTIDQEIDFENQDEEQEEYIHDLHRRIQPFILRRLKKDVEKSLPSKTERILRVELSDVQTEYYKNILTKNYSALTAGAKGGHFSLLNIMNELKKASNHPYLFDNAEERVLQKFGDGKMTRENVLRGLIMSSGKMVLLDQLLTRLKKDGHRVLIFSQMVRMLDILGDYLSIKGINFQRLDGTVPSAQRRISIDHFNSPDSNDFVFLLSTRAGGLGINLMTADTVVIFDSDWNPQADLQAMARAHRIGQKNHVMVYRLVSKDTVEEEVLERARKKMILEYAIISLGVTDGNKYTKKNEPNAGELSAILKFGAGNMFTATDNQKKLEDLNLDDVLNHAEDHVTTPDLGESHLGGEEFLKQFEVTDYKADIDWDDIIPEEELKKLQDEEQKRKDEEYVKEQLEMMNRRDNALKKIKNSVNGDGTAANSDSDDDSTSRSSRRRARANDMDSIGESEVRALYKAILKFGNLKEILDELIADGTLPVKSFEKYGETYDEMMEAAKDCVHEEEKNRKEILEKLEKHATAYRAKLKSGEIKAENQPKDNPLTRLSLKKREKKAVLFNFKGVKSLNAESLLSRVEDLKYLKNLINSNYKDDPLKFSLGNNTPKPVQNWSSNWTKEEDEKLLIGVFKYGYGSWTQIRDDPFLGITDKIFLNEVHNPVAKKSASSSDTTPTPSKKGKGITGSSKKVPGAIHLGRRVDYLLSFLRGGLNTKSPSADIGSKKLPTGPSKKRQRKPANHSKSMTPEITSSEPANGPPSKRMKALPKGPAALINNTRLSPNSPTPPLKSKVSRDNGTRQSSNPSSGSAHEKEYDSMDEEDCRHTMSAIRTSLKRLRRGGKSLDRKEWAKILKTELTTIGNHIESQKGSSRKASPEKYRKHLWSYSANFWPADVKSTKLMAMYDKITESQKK

Chain of Sialic acid-binding Ig-like lectin 9 (Homo sapiens) (Q9Y336 whole entry): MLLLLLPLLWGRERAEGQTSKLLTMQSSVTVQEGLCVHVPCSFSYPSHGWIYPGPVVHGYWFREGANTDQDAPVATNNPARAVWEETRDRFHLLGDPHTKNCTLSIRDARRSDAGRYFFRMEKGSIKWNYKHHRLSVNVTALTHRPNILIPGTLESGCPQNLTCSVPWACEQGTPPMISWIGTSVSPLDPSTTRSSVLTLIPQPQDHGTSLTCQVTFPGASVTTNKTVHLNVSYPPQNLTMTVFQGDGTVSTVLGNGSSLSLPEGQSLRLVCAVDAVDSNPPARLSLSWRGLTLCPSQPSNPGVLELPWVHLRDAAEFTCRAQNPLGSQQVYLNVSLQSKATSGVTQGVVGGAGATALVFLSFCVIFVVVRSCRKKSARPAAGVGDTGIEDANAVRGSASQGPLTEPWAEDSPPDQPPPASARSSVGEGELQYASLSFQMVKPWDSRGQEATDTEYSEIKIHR
Chain of Protein translocase subunit SecA (Escherichia coli (strain K12)) (P10408 whole entry): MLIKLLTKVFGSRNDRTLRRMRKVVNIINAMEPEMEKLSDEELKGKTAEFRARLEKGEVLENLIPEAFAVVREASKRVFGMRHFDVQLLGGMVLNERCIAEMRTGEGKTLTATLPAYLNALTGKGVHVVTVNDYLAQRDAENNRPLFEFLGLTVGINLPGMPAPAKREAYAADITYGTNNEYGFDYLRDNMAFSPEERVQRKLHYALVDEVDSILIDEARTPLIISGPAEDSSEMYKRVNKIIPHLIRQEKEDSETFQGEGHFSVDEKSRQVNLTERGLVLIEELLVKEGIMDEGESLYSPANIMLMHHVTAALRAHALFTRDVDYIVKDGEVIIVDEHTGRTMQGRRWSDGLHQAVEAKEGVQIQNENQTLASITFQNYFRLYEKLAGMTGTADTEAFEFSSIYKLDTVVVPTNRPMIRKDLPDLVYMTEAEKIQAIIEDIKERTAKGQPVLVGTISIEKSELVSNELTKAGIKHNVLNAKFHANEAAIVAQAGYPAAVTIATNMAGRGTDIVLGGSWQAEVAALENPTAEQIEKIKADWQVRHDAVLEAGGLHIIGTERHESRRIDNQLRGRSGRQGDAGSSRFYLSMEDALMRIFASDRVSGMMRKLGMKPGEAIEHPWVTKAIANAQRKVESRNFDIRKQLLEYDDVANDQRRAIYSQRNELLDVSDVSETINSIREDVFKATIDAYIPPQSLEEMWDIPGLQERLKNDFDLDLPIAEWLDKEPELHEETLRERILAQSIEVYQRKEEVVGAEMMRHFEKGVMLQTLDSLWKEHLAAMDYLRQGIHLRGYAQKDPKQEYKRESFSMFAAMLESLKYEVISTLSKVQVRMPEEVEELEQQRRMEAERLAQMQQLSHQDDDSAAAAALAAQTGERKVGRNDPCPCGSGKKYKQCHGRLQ

SMILES | Percent Effect [1] [%] | Percent Effect [2] [%] | Percent Effect [3] [%] | Percent Effect [4] [%] | Percent Effect [5] [%] | Percent Effect [6] [%] | Percent Effect [7] [%] | Percent Effect [8] [%] | Percent Effect [9] [%] | Percent Effect [10] [%] | Percent Effect [11] [%]
Cc1noc(C)c1C(=O)NCc1ccnc(OCC(F)(F)F)c1 | -3.23 | 26.3 | -1.27 | 0.107 | 7.52 | 0 | 11.2 | 10.2 | 7.35 | 9.76 | -11
COc1c(C2CCCN2C(=O)Cc2c(C)noc2C)c(C)nn1C (stereo unspecified) | -4.91 | 15.2 | -0.162 | 8.65 | 0.661 | 0.38 | 0.0819 | -12.4 | 7.39 | 16.5 | -6.93
O=C(Cc1cccnc1)N1CCC2(CC1)CCN(C1CCOCC1)C2 | -5.91 | 0 | 0.681 | -0.504 | -1.67 | -2.76 | 1.83 | 15.5 | 1.07 | -1.24 | 1.45
O=C(CC1CCCC1)NCCn1ccc(-c2ccccn2)n1 | -2.17 | 2.6 | 9.65 | 12 | -3.85 | 0.645 | -2.09 | -8.59 | 2.12 | 6.41 | -2.03
COc1ccccc1N1CCC(CNCc2cccc(OC)c2OC)C1 (stereo unspecified) | -3.66 | 10.8 | -14.2 | 3.03 | 6.51 | -13.6 | 7.75 | 18.9 | 13.3 | 23.5 | -8.44
COc1ccc(-c2noc(CN3CCOCC3C)n2)cc1OC (stereo unspecified) | -2.2 | 18.9 | -11.1 | 15.8 | 0.0943 | -6.81 | 8.83 | 28.9 | 5.42 | 16.1 | -11
CNC(=O)c1cc2c(nc1NCC1CC1)CCN(c1ccncn1)CC2 | -4.02 | 1.33 | 11.9 | 4.48 | -1.57 | -4.05 | 9.61 | 35.2 | 1.06 | 0 | -5.29
Cc1nn(C)c2cnn(CC(=O)NCCc3ccccc3)c12 | -4.41 | 6.67 | 5.28 | 4.15 | -2.16 | -12.5 | 13.3 | 1.66 | 5.29 | 17.9 | -8.21
CCN(Cc1ccc2c(c1)OCCO2)S(=O)(=O)N(C)C(C)C | -5.7 | 7.79 | 3.89 | 16 | 5.99 | 0.356 | 3.38 | 9.12 | 0 | 14.6 | -6.79
CCn1cc(CN(C)S(=O)(=O)c2cc(Cl)ccc2Cl)cn1 | -0.942 | 14.7 | -0.125 | -2.27 | -6.09 | -8.98 | 15.9 | 2.3 | 0 | 7.69 | -9.05
COc1ccccc1[C@@H]1CN(C(=O)c2csc(C)n2)C[C@H]1C(=O)O | -2.85 | 1.39 | -3.07 | -2.56 | -0.0972 | 5.3 | 16.7 | -4.31 | 12.6 | 17.9 | -3.19
CC(NC(=O)NCCCn1ccnc1)c1ccc2c(c1)OCCCO2 (stereo unspecified) | -3.41 | 2.7 | -7.49 | -2.67 | -8.08 | 5.36 | -0.539 | 12.7 | 1.98 | 1.22 | 2.18
CN(C)C(=O)COCc1cncc2c1CCN(Cc1nccn1C)C2 | -2.93 | 7.79 | 3.61 | 17.4 | 7.18 | -106 | 3 | 20.9 | 6.45 | 13.6 | 0.222
O=C(CCc1cscn1)N1CCCC(n2ccnc2)C1 (stereo unspecified) | -6.32 | 1.27 | 6.89 | -0.321 | -2.36 | 0.645 | 0.343 | -13.2 | 8.33 | 5.06 | -12.3
CN(C)Cc1nc(C(C)(C)NC(=O)C2CC(=O)N(CC3CC3)C2)no1 (stereo unspecified) | -8.14 | 5.41 | 0.168 | 2.33 | -3.44 | 3.14 | -3.77 | 22.2 | 1.98 | 1.22 | 4.96
Cc1ccc(NC2CCN(C(=O)Cc3csc(C)n3)CC2)nn1 | -0.935 | 21.6 | -5.18 | -3.82 | -8.02 | 1.2 | 18.6 | 4.91 | 7.39 | 16.1 | -4.45
